Experimental data: PubChem BioAssay AID1117362 (Southern Research Institute, 2015)
About 100 (2.8%) of roughly 3,600 compounds were called active.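 Rule for the calls: active = inhibition above 30% at one or more concentrations, seen consistently on every test date; inconclusive = results that disagree between repeat test dates; inactive = the rest.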 The list is a sample of the results.

Assay: GST-antibody interaction or FRET quenching – biochemical, TR-FRET, artefact control for Vif-APOBEC3G degradation inhibitor project, dose response (AID 1117362);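 note: biotinylated GST protein used in place of GST-Vif 1-94 and biotin-A3G peptide; detects fluorescence quenchers or blockers of GST binding to anti-GST antibody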
Conditions: TR-FRET counter screen, biotin-GST/anti-GST signal; series mostly up to 100 µM; inhibition: at the top concentration

| SMILES | inhibition |
| --- | --- |
| FC(F)(F)c1cc(-c2ccco2)nc(NCc2cccnc2)n1 | -1.65% (inactive) |
| C=CC(=O)N1C/C(=C/c2ccc(F)cc2)C(=O)/C(=C\c2ccc(F)cc2)C1 | 0.46% (inactive) |
| O=P(O)(CN1CCCCCC1)CN1CCCCCC1 | 2.91% (inactive) |
| Cc1cc(C(=O)CSc2nc3ccccc3c(=O)[nH]2)c(C)n1C | 2.05% (inactive) |
| CCOC(=O)C1=C(C)N=C2SC(C(=O)OC)=CC(=O)N2C1c1cc(OC)c(OC)c(OC)c1 (configuration not stated) | 0.25% (inactive) |
| O=C(c1cc2n(n1)C(C(F)(F)F)CC(c1ccco1)N2)N1CCc2ccccc2C1 (configuration not stated) | -4.85% (inactive) |
| CCOC(=O)c1c(C)oc2c1c(C=NCc1ccccn1)c(O)c1ccccc12 | 21.7% (inactive) |
| CCN(C(=O)c1coc(=O)c(Br)c1)c1ccc2c(c1)OCO2 | 25.4% (inactive) |
| O=C(O)c1ccc(Cl)c2c1C1C=CCC1C(c1ccccn1)N2 (configuration not stated) | 8.39% (inactive) |
| Cc1noc(/C=C/c2ccco2)c1S(=O)(=O)N1CCC(C(=O)N2c3ccccc3CC2C)CC1 (configuration not stated) | -2.34% (inactive) |
| Cc1nc2cc(N=NC3=C(O)CCCC3=O)ccc2s1 | 26.2% (inactive) |
| C=CCn1c(O)c(C(CC)=NCCN2CCOCC2)c(=O)[nH]c1=O | 1.31% (inactive) |
| Cc1cc(S(=O)(=O)N(Cc2ccccn2)Cc2ccco2)ccc1-n1cnnn1 | 4.56% (inactive) |
| O=C1NC(c2ccc(Br)cc2)=N/C1=C/c1ccco1 | -4.77% (inactive) |
| CC1(C)CCCN(C(=O)c2coc(=O)c(Br)c2)C1 | 1.09% (inactive) |
| Cc1ccc(N2C(=O)/C(=C\c3ccco3)SC2=S)cc1 | -2.25% (inactive) |
| COC(=O)C1=C(C)NC(=O)/C1=C\c1cccs1 | -11.6% (inactive) |
| COc1ccc(NC(=O)/C(C#N)=C\c2ccc(Br)o2)cc1 | 9.72% (inactive) |
| CCOC(=O)C1CCN(C(=O)COc2ccc(S(=O)(=O)NC(C)C)cc2)CC1 | -2.82% (inactive) |
| Cc1cc(C(=O)CCl)c(C)n1-c1c(C)n(C)n(-c2ccccc2)c1=O | 3.61% (inactive) |
| Cc1cc(C(=O)CSc2nnc(-c3ccco3)o2)c(C)n1Cc1ccco1 | 0.59% (inactive) |
| COc1ccc(CCNC(=O)CN2CCCc3ccccc32)cc1OC | 18.5% (inactive) |

| SMILES | inhibition |
| --- | --- |
| CCc1ccc(CC)c(S(=O)(=O)Nc2ccc(C(=O)O)c(O)c2)c1 | 4.62% (inactive) |
| CCOc1ccc(-c2nnn(CC(=O)c3ccc4c(c3)OCCO4)n2)cc1OCC | -2.88% (inactive) |
| COc1ccc2[nH]c3c4c(ccc3c2c1)C(=O)C=CC4=O | 5.16% (inactive) |
| O=C(CCN1C(=O)/C(=C/c2cccs2)SC1=S)NC1=NCCS1 | 3.86% (inactive) |
| CCOC(=O)c1sc2nc(CC(=O)OC)nc(NCc3ccco3)c2c1C | 6.59% (inactive) |
| Cc1ccc(C2SCC(=O)N2Cc2cn3ccsc3n2)o1 (configuration not stated) | 0.01% (inactive) |
| COc1ccc(NC(=S)NCCc2ccccc2OC)c(OC)c1 | -8.17% (inactive) |
| COCCNC(=O)c1ccc(CS(=O)(=O)c2c(Cl)cccc2Cl)o1 | 4.28% (inactive) |
| COc1cc(C(=O)NCC(c2ccco2)N2CCCC2)ccc1OCc1c(C)noc1C (configuration not stated) | 4.39% (inactive) |
| CC(C)c1ccc(/C=C/C(=O)N2CCc3ccccc3C2)cc1 | -2.23% (inactive) |
| COc1ccccc1NC(=O)CSc1nnc(Cc2cc(=O)[nH]c(=O)[nH]2)n1-c1ccccc1 | 4.67% (inactive) |
| C=CCN=c1scc(-c2ccco2)n1/N=C/c1ccc(O)c(O)c1O | 7.15% (inactive) |
| CNc1c(C(=O)O)ccc2c1C(=O)c1ccccc1C2=O | -29.9% (inactive) |
| O=C(Nc1ccn(-c2ccccc2)n1)c1ccccc1Br | -3.02% (inactive) |
| Cc1cc(C)nc(N2CCC(C(=O)O)CC2)n1 | 0.27% (inactive) |
| Cc1ccc(/C=C/C(=O)Nc2cccc(S(=O)(=O)N3CCOCC3)c2)o1 | 3.12% (inactive) |
| O=C(N/N=C/c1cn(Cc2cccc(F)c2)c2ccccc12)c1cc(O)cc(O)c1 | 6.55% (inactive) |
| COC(=O)C(C)Sc1nnc(Cc2cc(=O)[nH]c(=O)[nH]2)n1-c1cc(C)ccc1C (configuration not stated) | 0.66% (inactive) |
| Cc1nc2ncccn2c1-c1csc(NCc2ccco2)n1 | 28.8% (inactive) |
| C(=C\c1ccco1)/C=N/n1cnnc1 | -4.46% (inactive) |
| CCOC(=O)c1cc2cc(F)ccc2nc1C | -1.31% (inactive) |
| CC1=C(C#N)C(=O)N(C)C(C)(C)C1 | 3.56% (inactive) |

| SMILES | inhibition |
| --- | --- |
| COC(=O)Cn1c(CCC(=O)O)ccc1-c1ccccc1 | 1.29% (inactive) |
| CCOC(=O)N1CCN(C(=O)c2ccc3c(SCC(=O)O)c4c(nc3c2)CCC4)CC1 | 6.29% (inactive) |
| COC(=O)C1=C(N)OC2=C(C(=O)CCC2)C1c1cccs1 (configuration not stated) | 0.5% (inactive) |
| CCc1c(C)sc(NC(=O)c2cc(-c3ccco3)on2)c1C#N | 1.8% (inactive) |
| O=C(O)/C=C/C(=O)Nc1cccnc1 | 0.54% (inactive) |
| COc1ccc2c(c1)c(=O)oc1cc(OCC(=O)N3CCC(C)CC3)ccc12 | -4.74% (inactive) |
| COc1ccc(OC)c(C2C(C(=O)Nc3ccc(F)cc3)=C(C)Nc3nc(CCCO)nn32)c1 (configuration not stated) | -2.07% (inactive) |
| COc1ccc(Nc2ccc(OC)cc2)cc1 | 20.4% (inactive) |
| O=C(/C=C/c1ccco1)NC(=S)Nc1ccccc1N1CCOCC1 | 4.93% (inactive) |
| CCOC(=O)C1CCN(C(c2cccs2)c2sc3nc(C)nn3c2O)CC1 (configuration not stated) | -0.51% (inactive) |
| COCCCNC(=O)/C(C#N)=C/c1ccc(OCC(=O)O)c(OC)c1 | 5.26% (inactive) |
| O=C1C2C3CCCC3=C3CCCC3C2C(=O)N1c1ccccc1 (configuration not stated) | 5.45% (inactive) |
| COc1ccc(S(=O)(=O)Cc2ccc(C(=O)N3CCN(c4ccccc4)CC3)o2)cc1 | 2.72% (inactive) |
| CCC(C)(C)n1nnnc1C(c1ccc2ncccc2c1)N1CCN(c2ccc(O)cc2)CC1 (configuration not stated) | 11.3% (inactive) |
| Cc1cc(C(=O)O)ccc1-n1c(C)ccc1C | 4.73% (inactive) |
| c1ccc2c(c1)CCCN2Cc1nnc2n1CCCCC2 | 18% (inactive) |
| S=c1[nH]nc(COc2ccc3c(c2)OCO3)n1-c1ccccc1 | 4.81% (inactive) |
| COc1cccc(C(C#N)N2CCCCC2)c1O (configuration not stated) | 0.26% (inactive) |
| CN(C)c1ccc(NC(=O)CSc2nc3ccccc3c(=O)n2C2CCCCC2)cc1 | 2.21% (inactive) |
| CNC(=O)c1ccccc1NC(=O)c1ccc(C)c(S(=O)(=O)N2CCCCC2)c1 | 3.71% (inactive) |
| O=C(O)C1Nc2c(Cl)cc(Cl)c(Cl)c2C2C=CCC12 (configuration not stated) | 2.36% (inactive) |
| CSc1nc(NCCOCCO)c2sc3nc(-c4ccco4)c4c(c3c2n1)CCC4 | 6.36% (inactive) |

| SMILES | inhibition |
| --- | --- |
| COC(=O)C1=C(C)NC(=O)/C1=C\c1cc(C)n(-c2ccccc2C)c1C | 0.71% (inactive) |
| CNC(=O)[C@@H]1C[C@H]1[C@@H](NC(=O)OCc1ccccc1)c1ccccc1 | 2.14% (inactive) |
| Cc1ccc2cc(C(c3nnnn3Cc3ccccc3)N3CCc4ccccc43)c(=O)[nH]c2c1 (configuration not stated) | -2.82% (inactive) |
| O=C(COC(=O)c1c2c(nc3ccccc13)/C(=C\c1ccco1)CC2)NC1CCCC1 | 7.73% (inactive) |
| CCOc1cc(N2CCOCC2)c(OCC)cc1NS(=O)(=O)c1ccc(Cl)s1 | 9.78% (inactive) |
| CC(=O)c1cccc(NC(=O)CN2C(=O)NC3(CCCCCCC3)C2=O)c1 | 5.93% (inactive) |
| C/C(=N\Nc1ccc(Cl)c(C(=O)O)c1)c1ccc[nH]1 | -6.35% (inactive) |
| Cc1cc(C(=O)CSc2nnc(-c3ccccc3)n2Cc2ccc3c(c2)OCO3)c(C)n1C | -0.57% (inactive) |
| CCOC(=O)Cn1nnnc1C(C(C)C)N(Cc1cc2c(C)cc(C)cc2[nH]c1=O)C1CCCC1 (configuration not stated) | 2.05% (inactive) |
| COCc1cc(C)nc(NCCO)c1C#N | 0.98% (inactive) |
| CCOC(=O)c1cc(NC(=O)N2CCCc3ccccc32)c(C)nc1C | -1.62% (inactive) |
| CCCCn1c(=NC(=O)c2cccnc2)c(C#N)cc2c(=O)n3cccc(C)c3nc21 | 11.7% (inactive) |
| O=C(COC(=O)/C=C/c1ccco1)Nc1ncc(C(F)(F)F)cc1Cl | -4.53% (inactive) |
| O=C(NC1CCC(C(=O)O)CC1)OCc1ccccc1 (configuration not stated) | 1.11% (inactive) |
| COc1cc(CC(=O)OCC(=O)Nc2cccc([N+](=O)[O-])c2)cc(OC)c1OC | 5.53% (inactive) |
| O=C(O)/C(=C/c1ccco1)NC(=O)c1ccccc1 | 2.44% (inactive) |
| COc1ccc(-n2c(Cc3cccn3C)nnc2SCC(N)=O)cc1 | 7.71% (inactive) |
| COc1ccc2ccccc2c1C1CC(=O)N2CN(Cc3ccco3)CSC2=C1C#N (configuration not stated) | 4.69% (inactive) |
| O/N=C1\CCC\C1=C/c1ccco1 | 1.01% (inactive) |
| COc1ccc(C2=CC(c3ccc(Cl)cc3)n3cnnc3N2)cc1OC (configuration not stated) | -9.19% (inactive) |
| Cc1cc(NC(=O)CCNS(=O)(=O)c2cc(Br)cnc2N)ccc1Br | 5.53% (inactive) |
| Cn1nc(-c2ccc(Cl)cc2)c2cc(C(=O)N3CCN(c4ccccc4)CC3)sc21 | -21.1% (inactive) |

| SMILES | inhibition |
| --- | --- |
| O=C(C1CCCN1S(=O)(=O)c1cccc2cccnc12)N1CCN(c2ccccc2)CC1 (configuration not stated) | 18% (inactive) |
| CCCN1C(=O)S/C(=C\c2ccc(N3CCOCC3)cc2C)C1=O | 3.79% (inactive) |
| CC(/C=N/n1c(-c2ccncc2)n[nH]c1=S)=C\c1ccco1 | 7.56% (inactive) |
| CSc1nc(N(CCO)CCO)c2sc3nc(-c4ccco4)c4c(c3c2n1)CCC4 | 1.7% (inactive) |
| COc1cccc(C2C(C#N)=C(N)OC3=C2C(=O)CC(c2ccco2)C3)c1OCc1ccc(F)cc1 (configuration not stated) | 1.37% (inactive) |
| CCOc1ccc(-n2c(Cc3cc(=O)[nH]c(=O)[nH]3)nnc2SCC(N)=O)cc1 | 1.18% (inactive) |
| CCOC(=O)/C=C1\SCC(=O)N1CC(=O)NC(C)c1ccc(F)cc1 (configuration not stated) | 0.82% (inactive) |
| Cc1ccc(-n2c(C)cc(C(=O)OCC(=O)N(CC(C)C)C3CCS(=O)(=O)C3)c2C)cc1 (configuration not stated) | 3.83% (inactive) |
| Cc1nn(-c2ccccc2)c2sc(C(=O)N3CCc4ccccc4C3)cc12 | -2.11% (inactive) |
| CCOC(=O)c1cnn2c(N)c(C#N)nnc12 | 6.25% (inactive) |
| N#CC1=C(N)OC2=C(CCC/C2=C/c2ccoc2)C1c1ccoc1 (configuration not stated) | 1.5% (inactive) |
| CC1(c2ccc3noc(-c4ccccc4)c3c2)OCCO1 | 2.44% (inactive) |
| CCOc1ccc2[nH]c(=O)c(CN(Cc3ccco3)C(=O)c3ccc(Br)cc3)cc2c1 | -4.7% (inactive) |
| COC(=O)CSc1nnc(CNC(=O)Cc2ccccc2)n1C | -1.09% (inactive) |
| O=C(Nc1ccc(F)cc1)C(c1ccccc1)N1CCN(S(=O)(=O)c2ccc3ccccc3c2)CC1 (configuration not stated) | -1.89% (inactive) |
| COC(=O)CCCC(=O)Nc1c(F)c(F)c(F)c(F)c1F | -2.58% (inactive) |
| O=[N+]([O-])c1c(NCCCO)cc(SCc2ccco2)c2nonc12 | 27.4% (inactive) |
| COc1ccc(-c2nc3oc4cc(OC)ccc4c(=O)c3c(=O)n2Cc2ccco2)cc1 | -0.8% (inactive) |
| CN(CC(=O)Nc1cccc(F)c1)C(=O)c1cccc(-n2cccc2)c1 | -2.98% (inactive) |
